The source of these data is PubChem BioAssay (EPA / NIEHS).

Values joined by “and” are separate entries in the source; they are usually repeats but may differ in a detail not shown here. Equal entries are not always repeated. Records with an inconclusive call do not appear. Some compounds were tested as several samples or in several runs, with calls that do not always agree. Active and inactive are the calls of the source. How the source made its calls: active means hit-call score of the fitted dose curve at least 0.9, where 1 is the maximum; inconclusive means response in the unintended direction; inactive means score below 0.9.

Chain of Cellular tumor antigen p53 (Homo sapiens) (P04637 whole entry, looked up, the tested form may be a part): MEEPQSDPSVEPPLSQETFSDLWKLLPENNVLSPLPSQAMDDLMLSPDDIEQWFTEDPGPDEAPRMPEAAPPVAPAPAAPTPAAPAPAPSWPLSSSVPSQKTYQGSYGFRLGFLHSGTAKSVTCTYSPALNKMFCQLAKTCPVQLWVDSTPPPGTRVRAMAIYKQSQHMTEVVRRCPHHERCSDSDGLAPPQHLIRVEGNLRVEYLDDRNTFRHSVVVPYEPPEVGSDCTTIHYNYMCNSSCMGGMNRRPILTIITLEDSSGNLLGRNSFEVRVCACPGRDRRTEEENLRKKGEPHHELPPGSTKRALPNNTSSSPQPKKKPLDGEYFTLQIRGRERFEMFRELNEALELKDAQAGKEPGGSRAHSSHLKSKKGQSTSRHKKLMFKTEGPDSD

The test has as its target Cellular tumor antigen p53 (Homo sapiens) (UniProt P04637). As to the kind of experiment: TOX21_p53_BLA_p5_ratio: Tox21 HCT-116 p53 Agonism Beta-lactamase Assay, Ratio, Phase 5 (AID 2283599). From the text: TOX21_p53_BLA_p5 is a cell-based, single-readout assay that uses HCT116, a human intestinal cell line, […] in a 1536-well plate.TOX21_p53_BLA_p5_ratio is an assay readout measuring reporter gene via receptor activity and designed using inducible reporter (beta lactamase induction) detected with GAL4 b-lactamase reporter gene. The signal is derived from the ratio of cleaved (ch2) to uncleaved (ch1) reporter gene substrate used as the measure of target activity.Data from the assay component TOX21_p53_BLA_p5_ratio was analyzed into 1 assay endpoint. This assay endpoint, TOX21_p53_BLA_p5_ratio, was analyzed in the positive analysis fitting direction relative to DMSO as the negative control and baseline of activity. Using a type of inducible reporter, gain-of-signal activity can be used to understand changes in the reporter gene as they relate to the gene TP53. Furthermore, this assay endpoint can be referred to as a primary readout, because this assay has produced multiple assay endpoints and this ratio serves a reporter gene function to understand target activity. To generalize the intended target to other relatable targets, this assay endpoint is annotated to the DNA binding intended target family, where the subfamily is tumor suppressor.
Thawing Method: Place 14 mL of pre-warmed thaw medium into a 15 mL of conical tub. Remove the vial of cells to be thawed from liquid nitrogen and thaw rapidly by placing at 37C in a water bath with gentle agitation for 1-2 minutes. Decontaminate the vial by wiping with 70% ethanol before opening in a biological safety cabinet. Transfer the vial contents drop-wise into 14 mL of thaw medium in a sterile 15-mL conical tub. Centrifuge cells at 900 rpm for 4 minutes and resuspend in thaw medium. Transfer contents to the T75 tissue culture flask containing Thaw Medium and place flask in a humidified 37C/5% CO2 incubator. Switch to growth medium at first passage.Propagation Method: Aspirate medium, rinse once in DPBS, add 0.25% Trypsin/EDTA and swirl to coat the cell evenly. Add an equal volume of Growth Medium to inactivate Trypsin after 2-3 minutes incubation at 37C. Centrifuge cells at 900 rpm for 4 minutes and resuspend in growth medium. Cell should be passage or fed at least twice a week.Assay Protocol: Harvest cells from culture in growth medium and resuspend in assay medium. 2.2 Dispense 4000 cells/5 uL/well into 1536-well black/clear bottom plates using a Multidrop dispenser. After the cells were incubated at 37C for 5 hours, 23 nL of compounds dissolved in DMSO were transferred to the assay plate by a PinTool resulting in a 217-fold dilution. Incubate the plates for 16 hours at 37C, 5% CO2. Add 1 uL of 6X LiveBLAzer FRET B/G (CCF4-AM) Substrate Mixture to each well using a BioRAPTR dispenser and incubate the plates at room temperature for 2 hours. Measure fluorescence intensity at 460 and 530 nm emission and 405 nm excitation by an Envision detector. Data is expressed as the ratio of 460nm/530nm emissions. Add 4 uL of Cell-titer Glo to each well using BioRAPTR and incubate the plates at room temperature for 2 hours. Measure fluorescence intensity by a VewLux plate reader.
Regarding `C=CC(N)=O`, the outcome was inactive.

In the case of `CC(c1ccc(O)cc1)(c1ccc(O)cc1)c1ccc(O)cc1`, the result was inactive.

Consider `N#Cc1ccc(N(CC(N)=O)CC(F)(F)F)cc1C(F)(F)F`, for which the outcome was inactive.

Broadly, the AC50 is the concentration at which the activity in the assay is half-maximal. With `C[C@]12CCC(=O)C=C1CC[C@@H]1[C@@H]2CC[C@@]2(C)[C@H]1CC[C@]2(C)O`, the result was inactive and the concentration at half-maximal activity (AC50) was 47.1 µM (active).

Regarding `COS(=O)(=O)OC`, the outcome was inactive.

For the molecule `c1ccc(-c2ccccc2)cc1`, the result was inactive.

For the molecule `CCOC(=O)C(O)(c1ccc(Cl)cc1)c1ccc(Cl)cc1`, the AC50 is 80.1 µM (active) and 66.1 µM (active).

Regarding `CCC(C)c1cc([N+](=O)[O-])cc([N+](=O)[O-])c1O` (stereo not given), the AC50 was 3.4 µM (active).

As for `COc1ccc(O)c(C(C)(C)C)c1`, the result was inactive.

With `CCC(C)(c1ccc(O)cc1)c1ccc(O)cc1`, the result was inactive and the AC50 was 75.7 µM (active).

Regarding `Clc1ccc(Cl)cc1`, the outcome was inactive.

Turning to `CN(C)CCO`, the outcome was inactive.

Regarding `C[C@]12CCC(=O)C=C1CC[C@@H]1[C@@H]2CC[C@]2(C)C(=O)CC[C@@H]12`, the outcome was inactive.

For `CC(C)C(=O)OCC(C)(C)C(OC(=O)C(C)C)C(C)C` (stereo not given), the outcome was inactive.

On to `CCCCCCOC(=O)c1ccccc1C(=O)OCCCCCC`, for which the result was inactive.

Regarding `CC1=C2C[C@H]3[C@@H](CC=C4C[C@@H](O)CC[C@@]43C)[C@@H]2CC[C@]12O[C@@H]1C[C@H](C)CN[C@H]1[C@H]2C`, the result was inactive.

`CCCN(CCC)N=O`: the outcome was inactive.

For `Clc1ccc(C(Cl)(Cl)Cl)cc1`, the result was inactive.

Take `OCC(O)CO`: the outcome was inactive.

Turning to `ClC(Cl)=C(c1ccc(Cl)cc1)c1ccc(Cl)cc1`, the outcome was inactive.

Consider `c1cc2ccc3cccc4ccc(c1)c2c34`, for which the outcome was inactive.

For the molecule `O=S(=O)(O)C(F)(F)C(F)(F)C(F)(F)C(F)(F)C(F)(F)C(F)(F)F`, the outcome was inactive.

For `O=C(N[C@H]1CN2CCC1CC2)c1cc2ccoc2cn1`, the result was inactive.

Turning to `CCCCCCCCOC(=O)c1ccccc1C(=O)OCCCCCCCC`, the result was inactive.

With `CCCCCCCCCc1ccc(O)cc1`, the outcome was inactive.

`Cc1ccccc1[N+](=O)[O-]`: the result was inactive.

Consider `C=CC(=O)NCNC(=O)C=C`, for which the outcome was inactive.

As for `O=C(NC(=O)c1c(F)cccc1F)Nc1cc(Cl)c(OC(F)(F)C(F)F)c(Cl)c1`, the outcome was inactive.

Consider `Oc1ccc(Cl)cc1Cl`, for which the outcome was inactive.

With `CCC(=O)O[C@H]1CC[C@H]2[C@@H]3CCC4=CC(=O)CC[C@]4(C)[C@H]3CC[C@]12C`, the outcome was inactive.

Consider `Cc1cc(O)ccc1Cl`, for which the outcome was inactive.

`Cc1ccccc1O`: the result was inactive.

With `Nc1ccc(-c2ccc(N)cc2)cc1`, the result was inactive.

In the case of `O=S(=O)(O)C(F)(F)C(F)(F)C(F)(F)C(F)(F)F`, the result was inactive.

With `O=C(O)C(F)(F)C(F)(F)C(F)(F)C(F)(F)C(F)(F)C(F)(F)C(F)(F)C(F)(F)C(F)(F)F`, the result was inactive.

For the molecule `Cc1cc(-c2ccc(N)c(C)c2)ccc1N`, the result was inactive.

With `CCOCCOC(C)=O`, the outcome was inactive.

On to `ClC1=C(Cl)[C@]2(Cl)[C@@H]3[C@H]4C[C@H]([C@@H]5O[C@H]45)[C@@H]3[C@@]1(Cl)C2(Cl)Cl`, for which the result was inactive.
